In PubChem BioAssay one finds composite z-score and z-score data, which are given here for 17 molecules.

Each structure is given as a SMILES string.

The test system of assay [1] is Human papillomavirus type 1a protein E7 (residues 44-93). Description: HPV1a E7 fragment binders on microarrays, primary screen, biochemical, small-molecule microarray, residues 44-93, 635 nm fluorescence (AID 1108).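 Also: E7 fragment applied at 1 µg/mL in TBST for 1 h at 4 C; score combines spot fluorescence with its signal to noise ratio.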 Conditions: small-molecule microarray binding, fluorescence 635 nm; higher = more signal.
A short description of assay [2]: modulators of HCV replicon luciferase signal, primary screen, HCV replication inhibitor project, Huh7 cells, luciferase reporter (AID 1109).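 Also: huh7 hepatoma cells harbouring a luciferase neomycin HCV replicon reporter; luciferase luminescence as measure of HCV replicon replication; test concentration not given here.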 Conditions: 48 h, higher = more signal.
Assay [3] has as its target Left-right determination factor 2 (Homo sapiens) (UniProt O00292). As to the kind of experiment: LEFTY2 binders on small-molecule microarrays, primary screen, biochemical, small-molecule microarray, 635 nm fluorescence scan (AID 1110). The following applies: LEFTY2 binding, higher = more signal.
For assay [4], the target named is Calmodulin-1 (Homo sapiens) (UniProt P0DP23). Description: CALM1 binders on microarrays, EGTA buffer, profiling panel, biochemical, small-molecule microarray, Cy5-labelled CALM1 (AID 1111).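 Also: labelled calmodulin applied in Tris saline Tween buffer holding calcium plus EGTA and DTT.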 Conditions: Cy5-CALM1 binding fluorescence, higher = more signal.
Assay [5] has the same target. Description: calcium-bound CALM1 binders on microarrays, profiling panel, artefact control for SMM control-protein annotation, biochemical, small-molecule microarray, Cy5-labelled CALM1, plus calcium (AID 1112).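 Also: score merges spot fluorescence with signal to noise from triplicate slides.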 Conditions: Cy5-CALM1 binding fluorescence, higher = more signal.
Assay [6] is described as follows: small-molecule microarray binders of probe aWnt5a, primary screen, biochemical, biotinylated probe, 635/667 nm fluorescence (AID 1113).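 Also: score merges 667 nm fluorescence intensity with signal-to-noise per printed feature.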 Conditions: higher = more signal.
Assay [7] is described as follows: small-molecule microarray binders of probe aShh, primary screen, biochemical, biotinylated probe, 635/667 nm fluorescence (AID 1114).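 Also: probe is biotin-labelled aShh protein from a stem cell growth factor screen; measures binding of labelled protein to compounds printed on the slide; score merges feature fluorescence at 667 nm with signal-to-noise.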 The following applies: higher = more signal.
The nature of assay [8]: small-molecule microarray binders of probe aNog, primary screen, biochemical, biotinylated probe, 635/667 nm fluorescence (AID 1115).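 Also: probe is biotinylated aNog protein used at 0.15 µg/mL for 1 h at 4 C; z-score combines 667 nm fluorescence of each spot with its signal to noise.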 Conditions: higher = more signal.
Assay [9] concerns the target Torsin-1A-interacting protein 1 (Homo sapiens) (UniProt Q5JTV8). As to the kind of experiment: LAP1 binders from COS7 cell lysate, primary screen, small-molecule microarray, 635/667 nm fluorescence (AID 1116). The following applies: COS7-hLAP1 lysate binding, 635 nm fluorescence, higher = more signal.
Assay [10] has as its target Alpha-bungarotoxin (Bungarus multicinctus) (UniProt P60615). As to the kind of experiment: alpha-bungarotoxin binders on microarray, profiling panel, artefact control for SMM control protein annotation, biochemical, small-molecule microarray, Alexa647 label, 635/667 nm fluorescence (AID 1117). Conditions: alpha-BTX-A647 binding fluorescence, higher = more signal.

Chain of Alpha-bungarotoxin (Bungarus multicinctus) (P60615 whole entry, looked up): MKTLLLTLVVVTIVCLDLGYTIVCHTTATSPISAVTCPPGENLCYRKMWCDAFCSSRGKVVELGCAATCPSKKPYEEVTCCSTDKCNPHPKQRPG
Chain of Torsin-1A-interacting protein 1 (Homo sapiens) (Q5JTV8 whole entry, looked up): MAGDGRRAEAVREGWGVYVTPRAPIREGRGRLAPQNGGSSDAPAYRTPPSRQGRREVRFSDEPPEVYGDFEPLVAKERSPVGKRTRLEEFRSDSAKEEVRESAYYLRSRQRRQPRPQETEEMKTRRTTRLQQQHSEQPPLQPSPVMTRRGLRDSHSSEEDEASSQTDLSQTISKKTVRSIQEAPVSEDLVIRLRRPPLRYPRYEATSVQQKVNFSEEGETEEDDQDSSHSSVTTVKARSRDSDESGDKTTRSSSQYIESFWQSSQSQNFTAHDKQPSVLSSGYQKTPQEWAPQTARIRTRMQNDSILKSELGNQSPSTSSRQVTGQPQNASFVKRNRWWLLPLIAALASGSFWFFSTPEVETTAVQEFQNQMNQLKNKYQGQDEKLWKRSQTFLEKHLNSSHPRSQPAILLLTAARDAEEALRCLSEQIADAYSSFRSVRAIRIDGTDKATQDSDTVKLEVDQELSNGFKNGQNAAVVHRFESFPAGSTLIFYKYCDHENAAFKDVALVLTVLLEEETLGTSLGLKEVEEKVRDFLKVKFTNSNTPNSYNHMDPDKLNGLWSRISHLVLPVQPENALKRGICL
Chain of Left-right determination factor 2 (Homo sapiens) (O00292 whole entry, looked up): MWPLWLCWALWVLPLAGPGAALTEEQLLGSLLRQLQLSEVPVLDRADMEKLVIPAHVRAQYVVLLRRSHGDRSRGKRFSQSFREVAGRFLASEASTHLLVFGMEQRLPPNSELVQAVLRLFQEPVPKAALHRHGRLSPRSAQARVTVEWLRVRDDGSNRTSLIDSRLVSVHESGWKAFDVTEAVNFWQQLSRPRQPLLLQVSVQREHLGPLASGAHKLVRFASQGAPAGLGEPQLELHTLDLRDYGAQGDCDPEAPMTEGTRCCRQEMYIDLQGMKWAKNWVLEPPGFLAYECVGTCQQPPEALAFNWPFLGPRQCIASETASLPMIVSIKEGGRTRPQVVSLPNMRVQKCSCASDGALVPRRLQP

With `Cn1c(=O)n2n(c1=O)[C@H]1[C@H](O)[C@@H]3O[C@@H]3C(=NOC[C@@H](O)COCc3ccco3)[C@H]1CC2`, the composite z-score in [1] is 0.499; in assay [3] it was 0.83; in assay [4], 0.132; in [5] it was -0.844; in assay [6], -0.216; in assay [7], -0.468. Moreover, the composite z-score in assay [8] stood at 0.964; in [9], 0.314; in [10] it was 0.318. Besides, in [2], the z-score came to 0.481.

Turning to `O=C1O[C@@H](c2ccccc2)[C@@H](c2ccccc2)N2[C@@H](c3ccc(OCCO)cc3)[C@]3(C(=O)Nc4ccccc43)[C@@H](C(=O)N3CCN(c4ncccn4)CC3)[C@H]12`, the composite z-score in [1] was 1.35; in assay [3], 0.773; in assay [4], 0.0357; in assay [5] it was -0.355; in [6] it was -0.0685; in assay [7], 0.0044. Further, the figures for the composite z-score in assay [8], in [9] and in [10] were 0.751, 0.96 and 1.53, respectively. The z-score in assay [2] is -2.4.

Turning to `COC(=O)[C@]1(CO)N=C(c2ccc(OCCCO)cc2)O[C@@H]1c1ccccc1N=[N+]=[N-]`, the composite z-score is 0.812 in assay [1]; 0.274 in assay [3]; -0.323 in assay [4]; -0.629 in [5]; 0.0189 in [6]; -0.226 in [7]. The composite z-score in assay [8] was -0.215; in assay [9], 1.6; in assay [10], -0.0978. The z-score in assay [2] turned out to be 0.411.

On to `C#C[C@@H](CC)O[Si](C#Cc1ccc(Oc2ccccc2)cc1)(C(C)C)C(C)C`, for which the composite z-score is 1.1 in assay [1]; 0.341 in assay [3]; -0.0885 in assay [4]; -0.657 in assay [5]; -0.0963 in assay [6]; -0.0533 in [7]. Also, the composite z-score in assay [8] was -0.254; in assay [9], 0.368; in [10], 0.0826. For the same molecule, the z-score in [2] is -0.715.

`O=C1[C@H]2[C@H]3[C@H](O)[C@H](O)CC(=NO[C@@H]4O[C@H](CO)[C@@H](O)[C@H](O)[C@H]4O)[C@@H]3CC[C@H]2C(=O)N1Cc1ccc2c(c1)OCO2`: the composite z-score is 1.13 in [1]; 0.387 in assay [3]; 0.0102 in assay [4]; -0.566 in assay [5]; -0.0519 in assay [6]; -0.403 in assay [7]. Also, the figures for the composite z-score in assay [8], in assay [9] and in [10] were -0.244, 0.715 and 0.378, respectively. This molecule yielded a z-score in [2] of 0.363.

With `CC(C)CON=C1C[C@@H](O)[C@@H](O)[C@@H]2[C@@H]3C(=O)N(C[C@@H]4CCCO4)C(=O)[C@@H]3CC[C@H]12`, the composite z-score was 0.595 in assay [1]; 0.781 in assay [3]; 0.0832 in assay [4]; 0.0249 in [5]; -0.178 in assay [6]; -0.345 in assay [7]. Also, the composite z-score is -0.074 in assay [8], 0.241 in [9] and 0.0141 in assay [10]. In addition, the z-score in assay [2] came out at 0.392.

Turning to `COC(=O)[C@@H]1CC[C@H](C)[C@@H](c2ccc(C)cc2)N1C(=O)c1ccc(C=NOC[C@@H](O)COCc2ccco2)cc1`, the composite z-score is -1.6 in [1]; 0.283 in assay [3]; -1.22 in assay [4]; -1.22 in [5]; -0.21 in [6]; -0.2 in assay [7]. In addition, the figures for the composite z-score in assay [8], in assay [9] and in assay [10] were -0.788, -1.63 and -1.25, respectively. Further, the z-score in assay [2] is -2.42.

Turning to `O=C(CS)NCCCCCNC(=O)[C@H]1C[C@H]2C(=O)N3CCC[C@H]3C(=O)N2[C@H]1c1cccc(OCCO)c1`, the composite z-score in [1] was 0.435; in assay [3], 0.691; in assay [4], -0.8; in assay [5] it was -1; in [6], 0.128; in assay [7] it was -0.138. The results for the composite z-score in [8], in assay [9] and in assay [10] were -0.347, 1.22 and 1.55, respectively. The z-score in assay [2] was 0.235.

For the molecule `O=C1C[C@@H](O)[C@@H](O)[C@@H]2[C@@H]3C(=O)N(c4cccc(Oc5ccccc5)c4)C(=O)[C@@H]3CC[C@@H]12`, the composite z-score is 0.994 in assay [1]; 0.962 in [3]; 0.77 in assay [4]; -0.261 in assay [5]; -0.0327 in assay [6]; -0.206 in assay [7]. The composite z-score in [8] is -0.4; in assay [9] it was 0.613; in assay [10], 0.106. Besides, the z-score in [2] was -0.197.

In the case of `COc1ccccc1CN1C(=O)c2ccccc2[C@@]2(Cc3ccccc3N(C(C)C)C2=O)[C@@H]1c1ccc(CO)cc1`, the composite z-score in assay [1] was -0.0853; in assay [3], -0.88; in assay [4], -0.37; in assay [5], -0.772; in assay [6], -0.12; in assay [7], -0.0553. Besides, the values for the composite z-score in assay [8], in assay [9] and in assay [10] were 0.005, -0.509 and 1.12, respectively. In assay [2], the z-score was -0.318.

For `CC(C)[C@H](NC(=O)OC(C)(C)C)[C@@H](O)CC(=O)OC(C)(C)C`, the composite z-score in assay [1] is -2.46; in assay [3] it was -0.428; in [4], -0.32; in assay [5], -0.275; in assay [6] it was -0.0977; in assay [7], -0.147. Besides, the composite z-score in assay [8] is -0.241; in assay [9] it was -0.68; in assay [10], -0.232. The z-score in [2] was -0.59.

Consider `CC(C)NC(=O)[C@@]1(C)c2ccccc2C(=O)N(Cc2cc(F)cc(C(F)(F)F)c2)[C@H]1c1ccc(CO)cc1`, for which the composite z-score in assay [1] is 1.3; in assay [3], -0.0164; in [4], 0.304; in assay [5], 0.418; in [6] it was -0.0165; in assay [7], -0.121. In addition, the composite z-score in assay [8] is -0.347; in assay [9], 0.363; in [10], 1.16. The z-score in assay [2] was determined as 0.0589.

Consider `COC(=O)[C@H]1COC(c2ccc(OCCCO)cc2)=N1`, for which the composite z-score in assay [1] is -1.8; in [3], -0.365; in assay [4] it was -0.545; in [5], 0.662; in [6] it was 0.0108; in assay [7], -0.276. Also, the composite z-score in [8] was 0.221; in assay [9], 1.94; in assay [10] it was -0.373. Moreover, the z-score in assay [2] is 0.592.

`CC(CCN1CCc2nc(-c3ccccc3)c(-c3ccccc3)cc2C1)=NOC[C@@H](C)[C@H](OCc1ccccc1)C(C)C`: the composite z-score in assay [1] was -1.08; in assay [3], -0.323; in assay [4], -0.607; in assay [5], 0.343; in assay [6] it was -0.134; in assay [7], -0.304. The composite z-score in assay [8] was -0.278; in assay [9] it was -0.424; in assay [10] it was 1.14. In addition, the z-score in assay [2] was -1.77.

For the molecule `O=C1[C@H]2[C@H]3[C@H](O)[C@H](O)CC(=NO[C@@H]4O[C@H](CO)[C@@H](O)[C@H](O)[C@H]4O)[C@H]3CC[C@H]2C(=O)N1Cc1ccc2c(c1)OCO2`, the composite z-score in assay [1] was 1.44; in assay [3], -0.515; in assay [4], -0.603; in assay [5], -0.329; in assay [6], -0.115; in [7], -0.397. The composite z-score in assay [8] is 0.0327; in assay [9], 0.441; in assay [10], 1.02. For the same molecule, the z-score in [2] was -0.594.

In the case of `Cc1cc(C)c(-c2cc([C@H](C)ON=C3[C@H]4CCn5c(=O)n(-c6ccccc6)c(=O)n5[C@H]4[C@H](O)[C@@H]4O[C@H]34)on2)c(C)c1`, the composite z-score in assay [1] is 0.548; in assay [3], 0.59; in assay [4], 0.0681; in [5] it was -0.386; in [6] it was 0.0559; in [7], 0.184. Besides, the composite z-score in assay [8] was -0.0554; in [9] it was 0.441; in assay [10] it was 0.322. Moreover, in [2], the z-score is -4.92.

Turning to `C=COC[C@H]1CN2[C@@H](CC[C@@H](C)[C@@H]2c2ccc(Br)cc2)C(=O)O1`, the composite z-score in assay [1] is 0.864; in [3] it was 0.792; in assay [4], 0.537; in [5], -0.092; in [6], -0.176; in [7], -0.304. Further, the composite z-score was -0.0286 in assay [8], -0.415 in assay [9] and 0.166 in assay [10]. In assay [2], this molecule showed a z-score of 0.924.
